Common to all, as to set-up: scale not given: direction of the effect not stated beside the values
In test [1] the target is Protein translocase subunit SecA (Escherichia coli (strain K12)) (UniProt P10408). Briefly: Assay to Identify E. coli SecA ATPase Inhibitors. It is filed as functional. To be noted: 30 µM.
Test [2] concerns the target T1, Ubiquitin-activating enzyme e1, putative (Leishmania donovani (strain BPK282A1)) (UniProt E9BSI1).
T1 sequence (whole entry): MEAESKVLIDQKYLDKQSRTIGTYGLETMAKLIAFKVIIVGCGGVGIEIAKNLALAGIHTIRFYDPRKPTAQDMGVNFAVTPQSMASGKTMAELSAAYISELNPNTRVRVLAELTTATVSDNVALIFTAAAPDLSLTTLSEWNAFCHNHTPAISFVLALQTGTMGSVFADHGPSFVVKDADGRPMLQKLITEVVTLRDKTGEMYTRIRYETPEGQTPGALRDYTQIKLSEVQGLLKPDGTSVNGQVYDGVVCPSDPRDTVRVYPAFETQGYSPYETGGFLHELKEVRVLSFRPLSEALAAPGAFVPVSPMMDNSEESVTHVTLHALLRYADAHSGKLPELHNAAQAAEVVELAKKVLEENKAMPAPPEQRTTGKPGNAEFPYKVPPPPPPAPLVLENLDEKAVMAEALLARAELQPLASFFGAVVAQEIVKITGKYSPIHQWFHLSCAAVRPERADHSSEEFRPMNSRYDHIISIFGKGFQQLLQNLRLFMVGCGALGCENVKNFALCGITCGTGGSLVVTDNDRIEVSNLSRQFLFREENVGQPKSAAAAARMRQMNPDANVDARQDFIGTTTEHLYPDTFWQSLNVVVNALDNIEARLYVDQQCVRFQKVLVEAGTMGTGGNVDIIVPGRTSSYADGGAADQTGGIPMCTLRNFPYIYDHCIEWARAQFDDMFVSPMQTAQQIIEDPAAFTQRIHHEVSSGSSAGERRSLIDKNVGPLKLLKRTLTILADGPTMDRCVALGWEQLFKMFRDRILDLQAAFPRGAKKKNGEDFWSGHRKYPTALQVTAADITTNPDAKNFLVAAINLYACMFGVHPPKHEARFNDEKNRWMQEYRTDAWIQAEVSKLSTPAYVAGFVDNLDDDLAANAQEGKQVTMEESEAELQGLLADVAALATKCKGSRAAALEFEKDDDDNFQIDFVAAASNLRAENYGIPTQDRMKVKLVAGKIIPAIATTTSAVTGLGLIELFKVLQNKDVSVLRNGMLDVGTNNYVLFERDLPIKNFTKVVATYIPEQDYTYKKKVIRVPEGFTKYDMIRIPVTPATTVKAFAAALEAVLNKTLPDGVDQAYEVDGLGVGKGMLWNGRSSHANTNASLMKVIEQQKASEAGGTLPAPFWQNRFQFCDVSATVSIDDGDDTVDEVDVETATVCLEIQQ
Briefly: Leishmania donovani Ubiquitin Activating Enzyme (LdE1). It is filed as functional. As to conditions: 30 µM.

In test [3] the target is AMP-activated protein kinase, AMPK (Homo sapiens) (UniProt P54646+O43741+P54619+Q9UGJ0+Q9Y478+Q13131+Q9UGI9). Briefly: AMP-dependent Kinase enzyme assay. An in vitro enzyme assay that detects ADP turnover that is directly proportional to AMPK activity. This uses naive AMPK that is activated during the assay with MK-8722. It is filed as functional. As to conditions: 30 µM.

In test [4] the target is Sialic acid-binding Ig-like lectin 9 (Homo sapiens) (UniProt Q9Y336). The test can be described thus: Hs-Siglec9 ALPHAscreen SOP 20170721. As to conditions: 10 µM. In general terms: Alpha assays give light when donor and acceptor beads are brought close together.
For a further test, the system named is Trypanosoma cruzi. The test can be described thus: Trypanosoma cruzi phosphomannomutase and mannose-1-phosphate guanylyltransferase assay. It is filed as functional. To be noted: 10 µM.
Test [5] has as its target T2, Arginase-2, mitochondrial (Homo sapiens) (UniProt P78540).
T2 sequence (whole entry): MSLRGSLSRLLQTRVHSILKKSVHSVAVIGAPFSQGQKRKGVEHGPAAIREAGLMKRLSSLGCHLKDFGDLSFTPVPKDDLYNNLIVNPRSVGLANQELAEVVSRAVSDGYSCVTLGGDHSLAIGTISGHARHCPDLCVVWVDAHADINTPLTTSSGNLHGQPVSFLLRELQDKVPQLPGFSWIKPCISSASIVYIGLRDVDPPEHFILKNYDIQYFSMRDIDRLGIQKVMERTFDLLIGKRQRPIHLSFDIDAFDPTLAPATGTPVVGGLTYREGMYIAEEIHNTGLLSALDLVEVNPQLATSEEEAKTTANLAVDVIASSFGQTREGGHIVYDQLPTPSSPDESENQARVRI
Briefly: in vitro enzyme assay to detect the production of urea directly proportional to the activity of Arginase II. Also: in the data most compounds retested in dose-response had high values. The class given is functional. To be noted: 33.3 µM.

Test [6] addresses T3, Proteasome subunit beta (Trypanosoma cruzi) (UniProt O96673).
T3 sequence (whole entry): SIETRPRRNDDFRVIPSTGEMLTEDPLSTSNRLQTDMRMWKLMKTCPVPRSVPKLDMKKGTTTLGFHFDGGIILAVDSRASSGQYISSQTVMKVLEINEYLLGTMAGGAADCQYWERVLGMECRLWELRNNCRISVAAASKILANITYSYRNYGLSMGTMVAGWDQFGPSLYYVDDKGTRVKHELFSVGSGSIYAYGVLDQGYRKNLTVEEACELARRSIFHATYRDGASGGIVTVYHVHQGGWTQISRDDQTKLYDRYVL
The test can be described thus: Trypanosoma cruzi proteasome chymotrypsin-like activity (TcProtChymo) assay. Also: in the data most compounds retested in dose-response had high values. To be noted: 9.37 µM. It is filed as functional.

The species named for a further test is Homo sapiens. Briefly: To identify inhibition of the IFN signalling (Jak-Stat) pathway via expression of an eGFP reporter gene under the control of an IFN-stimulated response element (ISRE) containing MxA promoter. As to conditions: 30 µM. It is filed as functional. For orientation: A reporter such as luciferase makes a cellular process visible.
Test [7] addresses T4, Tyrosyl-tRNA synthetase, putative (Trypanosoma cruzi (strain CL Brener)) (UniProt Q4DSP6).
T4 sequence (whole entry): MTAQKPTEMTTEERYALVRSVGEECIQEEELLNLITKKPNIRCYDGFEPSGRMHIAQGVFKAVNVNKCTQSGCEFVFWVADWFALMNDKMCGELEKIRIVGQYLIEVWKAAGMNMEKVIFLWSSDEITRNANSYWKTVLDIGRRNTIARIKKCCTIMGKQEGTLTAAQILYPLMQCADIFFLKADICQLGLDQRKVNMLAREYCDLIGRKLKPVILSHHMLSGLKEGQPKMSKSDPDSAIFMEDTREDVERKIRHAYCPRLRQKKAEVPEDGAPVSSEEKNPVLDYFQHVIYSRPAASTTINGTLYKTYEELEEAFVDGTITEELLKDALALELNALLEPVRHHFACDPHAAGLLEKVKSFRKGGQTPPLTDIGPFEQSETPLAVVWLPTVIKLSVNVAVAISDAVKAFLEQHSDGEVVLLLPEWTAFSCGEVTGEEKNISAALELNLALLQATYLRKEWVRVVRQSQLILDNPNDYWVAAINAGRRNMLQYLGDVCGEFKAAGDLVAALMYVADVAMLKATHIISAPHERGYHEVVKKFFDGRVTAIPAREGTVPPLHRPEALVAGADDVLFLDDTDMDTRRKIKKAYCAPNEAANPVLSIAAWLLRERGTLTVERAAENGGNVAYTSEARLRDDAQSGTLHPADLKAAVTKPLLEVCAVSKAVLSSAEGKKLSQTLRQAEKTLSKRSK
Briefly: Trypanosoma cruzi tyrosyl tRNA synthetase (TcYRS) _High Tyrosine SOP. Also: in the data most compounds retested in dose-response had high values. The class given is functional. To be noted: 30 µM.

The target of test [8] is T4, Tyrosyl-tRNA synthetase, putative (Trypanosoma cruzi (strain CL Brener)). The test can be described thus: Trypanosoma cruzi tyrosyl tRNA synthetase (TcYRS) SOP. The class given is functional. As to conditions: 30 µM.
Test [9] concerns the target Chromo domain-containing protein 1 (Saccharomyces cerevisiae (strain ATCC 204508 / S288c) (Baker's yeast)) (UniProt P32657). The test can be described thus: ScCHD-1 Enzyme Inhibition Assay. Also: in the data most compounds retested in dose-response had high values. The class given is functional. To be noted: 30 µM.

Structures are written as SMILES. For some of these results: Potency and affinity values are given separately.

Sequence of Sialic acid-binding Ig-like lectin 9 (Homo sapiens) (Q9Y336 whole entry): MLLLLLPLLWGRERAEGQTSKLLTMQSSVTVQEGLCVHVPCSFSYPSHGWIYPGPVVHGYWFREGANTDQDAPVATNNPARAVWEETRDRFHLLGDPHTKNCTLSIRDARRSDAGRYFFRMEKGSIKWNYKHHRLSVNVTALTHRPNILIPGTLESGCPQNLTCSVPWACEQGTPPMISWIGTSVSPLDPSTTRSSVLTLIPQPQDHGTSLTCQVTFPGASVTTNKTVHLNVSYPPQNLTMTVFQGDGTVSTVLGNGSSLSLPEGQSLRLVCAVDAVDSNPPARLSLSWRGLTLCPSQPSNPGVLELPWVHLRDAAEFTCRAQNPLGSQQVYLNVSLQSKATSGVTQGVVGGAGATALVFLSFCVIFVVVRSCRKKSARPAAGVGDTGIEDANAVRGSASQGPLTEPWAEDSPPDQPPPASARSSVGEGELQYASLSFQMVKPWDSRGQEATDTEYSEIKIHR
Sequence of Protein translocase subunit SecA (Escherichia coli (strain K12)) (P10408 whole entry): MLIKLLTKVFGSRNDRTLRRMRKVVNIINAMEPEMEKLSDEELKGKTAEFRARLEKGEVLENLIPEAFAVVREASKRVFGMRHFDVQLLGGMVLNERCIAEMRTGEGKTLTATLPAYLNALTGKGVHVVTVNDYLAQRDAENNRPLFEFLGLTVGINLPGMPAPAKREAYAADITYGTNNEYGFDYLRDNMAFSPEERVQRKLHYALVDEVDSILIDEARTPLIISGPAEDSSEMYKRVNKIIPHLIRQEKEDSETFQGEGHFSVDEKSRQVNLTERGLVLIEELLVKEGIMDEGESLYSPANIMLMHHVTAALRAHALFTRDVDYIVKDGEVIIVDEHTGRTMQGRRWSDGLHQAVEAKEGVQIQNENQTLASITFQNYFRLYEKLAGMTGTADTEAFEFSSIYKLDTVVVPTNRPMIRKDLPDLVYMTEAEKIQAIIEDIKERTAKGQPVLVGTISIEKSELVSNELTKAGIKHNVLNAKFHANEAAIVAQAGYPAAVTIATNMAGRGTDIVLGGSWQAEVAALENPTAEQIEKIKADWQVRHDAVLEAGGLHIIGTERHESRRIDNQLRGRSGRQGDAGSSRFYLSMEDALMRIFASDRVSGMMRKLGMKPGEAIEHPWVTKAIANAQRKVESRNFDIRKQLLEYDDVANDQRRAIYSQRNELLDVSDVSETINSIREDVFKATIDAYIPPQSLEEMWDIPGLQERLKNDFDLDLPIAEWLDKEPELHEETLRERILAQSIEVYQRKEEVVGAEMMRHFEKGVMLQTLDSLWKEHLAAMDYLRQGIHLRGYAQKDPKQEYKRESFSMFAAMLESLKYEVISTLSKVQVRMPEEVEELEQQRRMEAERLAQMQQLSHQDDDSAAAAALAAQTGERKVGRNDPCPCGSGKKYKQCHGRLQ
Sequence of Chromo domain-containing protein 1 (Saccharomyces cerevisiae (strain ATCC 204508 / S288c) (Baker's yeast)) (P32657 whole entry, the tested form may be a part): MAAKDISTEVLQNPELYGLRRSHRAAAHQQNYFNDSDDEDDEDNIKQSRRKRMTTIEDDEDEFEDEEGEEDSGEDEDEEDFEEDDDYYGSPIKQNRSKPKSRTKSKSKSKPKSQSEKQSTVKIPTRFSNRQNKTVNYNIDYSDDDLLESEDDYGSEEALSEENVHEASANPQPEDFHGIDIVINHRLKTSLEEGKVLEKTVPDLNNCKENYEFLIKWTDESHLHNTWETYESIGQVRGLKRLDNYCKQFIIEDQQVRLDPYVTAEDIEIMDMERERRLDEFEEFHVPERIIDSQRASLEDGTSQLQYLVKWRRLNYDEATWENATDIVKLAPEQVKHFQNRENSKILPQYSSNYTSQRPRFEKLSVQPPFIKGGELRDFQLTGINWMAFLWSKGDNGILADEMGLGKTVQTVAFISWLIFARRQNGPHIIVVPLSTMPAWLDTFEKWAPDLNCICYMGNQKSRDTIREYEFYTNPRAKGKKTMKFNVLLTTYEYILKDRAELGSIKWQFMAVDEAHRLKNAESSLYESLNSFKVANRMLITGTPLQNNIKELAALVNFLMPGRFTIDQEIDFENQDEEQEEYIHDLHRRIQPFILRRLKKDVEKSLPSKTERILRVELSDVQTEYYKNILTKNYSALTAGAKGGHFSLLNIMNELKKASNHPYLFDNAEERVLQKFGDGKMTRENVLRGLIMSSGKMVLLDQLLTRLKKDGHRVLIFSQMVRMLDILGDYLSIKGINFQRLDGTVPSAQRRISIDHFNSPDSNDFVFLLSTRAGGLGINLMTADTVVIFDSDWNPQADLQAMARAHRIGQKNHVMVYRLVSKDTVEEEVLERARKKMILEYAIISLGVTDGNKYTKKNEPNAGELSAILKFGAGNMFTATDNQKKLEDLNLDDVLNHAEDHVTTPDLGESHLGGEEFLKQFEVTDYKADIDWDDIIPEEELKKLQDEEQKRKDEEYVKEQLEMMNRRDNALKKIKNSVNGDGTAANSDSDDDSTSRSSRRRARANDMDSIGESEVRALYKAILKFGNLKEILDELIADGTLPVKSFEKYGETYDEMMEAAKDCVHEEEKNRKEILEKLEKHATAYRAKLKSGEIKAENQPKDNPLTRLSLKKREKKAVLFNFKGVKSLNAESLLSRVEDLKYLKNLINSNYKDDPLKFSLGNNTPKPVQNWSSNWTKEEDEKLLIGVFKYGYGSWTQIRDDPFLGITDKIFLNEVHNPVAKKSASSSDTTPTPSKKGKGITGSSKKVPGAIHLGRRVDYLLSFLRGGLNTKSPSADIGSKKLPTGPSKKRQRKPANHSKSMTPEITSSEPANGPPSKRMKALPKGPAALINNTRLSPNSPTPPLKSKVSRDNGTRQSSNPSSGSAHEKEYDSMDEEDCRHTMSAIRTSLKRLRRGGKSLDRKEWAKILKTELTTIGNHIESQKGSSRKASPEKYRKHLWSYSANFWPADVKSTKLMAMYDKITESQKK

As to `CN(C)CCN1CCOCC2(C1)CN(Cc1ccsc1)CCO2` (stereo unspecified), the Percent Effect in test [1] is -4.22%; in test [2], 5.33%; in test [3] it was 14.3%; in test [4], 0.643%; in the test with Trypanosoma cruzi, -2.56%; in test [5] it was 4.89%. Moreover, the Percent Effect was 4.67% in test [6]; -0.367% in the test filed under Homo sapiens; 4.25% in test [7]; 8.97% in [8]; -3.51% in [9].
In the case of `CCn1nccc1CNC(=O)NC1CCCCC1`, the Percent Effect is -3.38% in test [1]; 7.79% in test [2]; 7.6% in test [3]; -2.52% in test [4]; -7.18% in the test on Trypanosoma cruzi; 0% in test [5]. The Percent Effect in [6] is 9.98%; in the test filed under Homo sapiens, 12%; in test [7] it was 1.07%; in test [8], 3.7%; in test [9], -2.19%.
As for `CCS(=O)(=O)Nc1ccc(C(=O)NCCCN2CCCC2)cc1`, the Percent Effect is -2.09% in test [1]; 13.2% in test [2]; 2.99% in [3]; -3.93% in test [4]; -3.8% with Trypanosoma cruzi; 0% in test [5]. For the same compound, the Percent Effect in test [6] is 19.1%; in the test filed under Homo sapiens, -9%; in test [7] it was 4.25%; in [8] it was 7.79%; in test [9] it was -4.55%.
With `Cc1nc(CN2C[C@@H]3CN(C(=O)C4CC4)C[C@@H]3C2=O)cs1`, the Percent Effect in [1] was -1.35%; in test [2], 18.9%; in test [3], 1.84%; in test [4], -11.9%; in the test on Trypanosoma cruzi, -5.57%; in test [5], 4.78%. The Percent Effect was 14.9% in [6]; 18.6% in the test filed under Homo sapiens; 1.08% in [7]; 10.3% in [8]; -6.89% in test [9].
In the case of `Cn1cnnc1C1CCCN(C(=O)NCc2cc[nH]n2)C1` (stereo unspecified), the Percent Effect is -1.36% in test [1]; 18.4% in test [2]; -12.9% in test [3]; -7.02% in [4]; 4.01% with Trypanosoma cruzi; -2.16% in test [5]. Further, the Percent Effect in test [6] is 9.05%; in the test listed under Homo sapiens, 4.39%; in test [7], 6.4%; in test [8], 18.5%; in test [9] it was -8.86%.
With `Cc1ccc(N2CCCC(NCc3cccc4c3OCCO4)C2)nn1` (stereo unspecified), the Percent Effect in test [1] is -2.62%; in test [2] it was 16.2%; in test [3] it was -11.3%; in [4] it was 0.447%; with Trypanosoma cruzi, -1.23%; in [5] it was -2%. Besides, the Percent Effect in test [6] was 7.39%; in the test listed under Homo sapiens, -7.93%; in test [7], 10.3%; in [8] it was 18.5%; in test [9], -10.3%.
As for `O=C(c1ccco1)N1C[C@@H]2OCCN(CCN3CCCC3)[C@@H]2C1`, the Percent Effect was -2.67% in test [1]; 5.41% in test [2]; 5.74% in test [3]; -2.98% in [4]; -1.07% in the test on Trypanosoma cruzi; 1.59% in test [5]. Besides, the Percent Effect in test [6] is 16.1%; in the test listed under Homo sapiens, -16.1%; in test [7], 2.16%; in test [8] it was 5.13%; in [9] it was 4.02%.
On to `OC(CN1CCCCCCC1)c1ccc(F)cc1` (stereo unspecified), for which the Percent Effect was 0.984% in test [1]; 10.5% in test [2]; -3.76% in [3]; -5.28% in [4]; 7.33% with Trypanosoma cruzi; -1.15% in test [5]. The Percent Effect in test [6] was 15.4%; in the test listed under Homo sapiens it was 11.7%; in test [7], 7.35%; in test [8], 19.5%; in [9] it was -11.6%.
On to `O=S(=O)(Cc1ccccc1F)NCCCN1CCCCC1`, for which the Percent Effect in test [1] is -5.56%; in test [2], 2.67%; in [3], -0.488%; in test [4], 18.2%; in the test with Trypanosoma cruzi it was 1.66%; in [5], -1.04%. The Percent Effect in [6] was 3.49%; in the test listed under Homo sapiens, -24.3%; in test [7] it was 1.64%; in test [8], 1.24%; in [9], -4.29%.
Take `Cc1csc(N2CCN(C(=O)CCn3cncn3)CC2)n1`: the Percent Effect is -2.99% in test [1]; 17.7% in test [2]; -7.64% in test [3]; 11.1% in test [4]; 0.472% with Trypanosoma cruzi; 4.18% in [5]. The Percent Effect is 6.31% in [6]; -0.236% in the test listed under Homo sapiens; 8.37% in [7]; 21.5% in test [8]; -6.07% in test [9].
For `CO[C@H]1CCN(Cc2cnn(C)c2)[C@@H]2CN(Cc3cccnc3)C[C@H]12`, the Percent Effect is -0.848% in [1]; 12% in test [2]; 6.27% in test [3]; -3.02% in [4]; -3.93% in the test on Trypanosoma cruzi; -8.63% in test [5]. For the same compound, the Percent Effect in test [6] is 9.06%; in the test listed under Homo sapiens, -3.47%; in [7], 2.12%; in [8], 5.13%; in test [9], -7.83%.

The record behind these values is ChEMBL document CHEMBL3988442, “University of Dundee, Small-Polar-MMV Screening Library” (2021).
